MCF10A rereplic – DNA re-replication induction in MCF 10a cells; MCF 10A DNA re-replication, Hoechst nuclear intensity, 48 h; Potency, µM (doses to about 46.1 µM), without a hit: at the highest dose activity, positive = re-replication, actives largely listed as activators; 350,000 compounds, 2.9% hits; note: % of control where 0% means no effect; nearly all actives have a fitted effect of over 50% in size
KB-V1 cytotox – kills drug-selected multidrug resistant KB-V1 cells | 400,000 compounds, 3.4% hits | Potency, µM (series often up to 46.1 µM), hits mostly cytotoxic | AID 1347076 | KB-V1 MDR cells viability, CellTiter-Glo, 72 h; note: % is set by controls: 0 for no effect and ±100 for the full control effect; nearly all actives have a fitted effect of over 60% in size
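KB-V1 cells (P-gp-expressing MDR subline of KB-3-1) in phenol-red-free DMEM with 10% FBS were exposed to library compounds over a concentration series for 72 h at 37 degrees C. Viability read by CellTiter-Glo luminescence; concentration-effect curves fitted after normalization.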
PINK1 modulator – modulators of PINK1 expression; PINK1 immunofluorescence, high-content cytometry, 24 h; Potency, µM (series often up to 76.6 µM), without a hit: at the top dose activation (PINK1 increase), usual class: activators; 410,000 compounds, 0.2% hits; AID 624263; active = well fitted activation curve with a large enough effect; inconclusive = small, poorly fitted or top-dose-only effect; cell line not stated here; note: % of control where 0% means no effect; nearly all actives have a fitted effect of over 65% in size
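Stable cell line treated 24 h with compounds at 5 concentrations (CCCP controls), then fixed and immunostained for PINK1 plus nuclear and cell stains; PINK1 immunofluorescence quantified by laser-scanning microplate cytometry.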
KB-3-1 tox – KB-3-1 parental cell cytotoxicity. AID 1347075. Potency, µM (series often up to 46.1 µM), hits mostly cytotoxic. KB-3-1 viability, CellTiter-Glo ATP luminescence, 72 h. 400,000 compounds, 1.4% hits; note: % is set by controls: 0 for no effect and ±100 for the full control effect; nearly all actives have a fitted effect of over 60% in size
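Multi-concentration cytotoxicity screen in KB-3-1 cells grown in DMEM lacking phenol red with 10% FBS. After 72 h at 37 °C with compound, ATP-dependent luminescence was recorded.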
SW480 rerep – inducers of DNA re-replication in SW480 colon cancer cells; SW480 DNA re-replication, Hoechst DNA content imaging, 48 h; Potency, µM (top dose mostly 46.1 µM), for inactives: top-dose re-replication activation, actives largely listed as activators; 340,000 compounds, 1.8% hits; AID 624297; note: % of control where 0% means no effect; nearly all actives have a fitted effect of over 55% in size
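Readout is total intensity of Hoechst-stained nuclei, excited at 405 nm and collected at 500-530 nm. Compound treatment lasted 48 hr at 37 C in 5% CO2 before staining.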
* = called active by the depositor; i = inactive; ? = inconclusive; . = no result given; [ ] = another dose, or the depositor's remark. Compounds with a hit are over-represented: about 6.7% of the library has one in this group of screens. Unless noted, calls come from the whole dose curve; as a rule, active = well fitted curve in the direction sought with a large enough effect; inconclusive = small, poorly fitted or top-dose-only effect, or another doubt; inactive = no such curve, though single readings can be large; an effect the other way counts as inactive or inconclusive. Potency is the fitted concentration of half-maximal effect.

SMILES	MCF10A rereplic	KB-V1 cytotox	PINK1 modulator	KB-3-1 tox	SW480 rerep
COC(=O)c1sccc1S(=O)(=O)N(CC(=O)Nc1cc(C)ccc1C)c1ccc(C)c(C)c1	.	?	2%	i	.
N#Cc1ccc(OCC(O)CN2CCC(C(O)(c3ccccc3)c3ccccc3)CC2)cc1 (centres undefined)	?	i	3%	i	?
COc1ccc(CNC(=O)Cc2ccc(NC(=O)C3=C(C)OCCS3)cc2)cc1	8.2µM*	15µM*	4%	1µM*	?
Cc1ccc2c(c1)cc(CN(C)Cc1nc(C)cs1)c(=O)n2C	.	.	0%	.	.
CCOC(=O)N1CCN(S(=O)(=O)c2ccc3c(c2)SCC(=O)N3)CC1	13%	i	0%	i	12%
Cc1ccc(C(=O)CCC(=O)N2CCC(C(N)=O)CC2)s1	-8%	i	0%	i	-38%
COc1cccc(C2=CC(c3ccc(OC)c(OC)c3OC)n3ncnc3N2)c1 (centres undefined)	.	i	3%	i	.
CCOc1ccc(/C=N/NC(=O)c2[nH]c3ccc(C)cc3c2C)cc1	?	i	12%	i	27%
CCn1cc([N+](=O)[O-])c(C(=O)Nc2nc(-c3ccc(C)c(C)c3)c(C)s2)n1	8.2µM*	i	2.8µM*	i	?
CCNc1cc(S(=O)(=O)C(F)(F)F)ccc1N	19%	23µM*	0%	?	1%
COc1cc(OC)c(/C=N/NC(=O)c2ccncc2)c(OC)c1	6%	?	0%	i	-46%
COc1ncc2nc(-c3ccc(F)cc3)c(=O)n(C)c2n1	.	.	1%	.	.
Cc1cccc(C)c1NC(=O)CCCSc1nnc(-c2ccc(Cl)cc2)n1-c1ccccc1	?	2.9µM*	11%	4.1µM*	?
O=C(CSc1nc2ccc(Cl)cc2[nH]1)NC1CCCc2ccccc21 (centres undefined)	?	i	?	i	4%
Cc1[nH]c(N=Nc2ccccc2)nc1N=Nc1ccccc1	?	?	1%	18µM*	7.3µM*
COc1ccc(C2CC(c3ccc([N+](=O)[O-])cc3)=NN2C(=O)c2ccccc2)cc1OC (centres undefined)	-11%	i	0%	i	1%
CC(=O)c1cccc(NC(=O)COC(=O)c2ccc(S(C)(=O)=O)c([N+](=O)[O-])c2)c1	2.6µM*	i	1%	i	?
COc1ccccc1CNc1ncncc1-c1ccc(C(=O)N(C)C)cc1	.	.	1%	.	.
CCNC(=O)C1(C)CCCN(C(=O)c2cc(C)nn2C(C)(C)C)C1 (centres undefined)	.	i	-1%	i	.
CCCCOCCCNC(=O)C[C@@H]1C[C@@]2(C(=O)OCC)CCCC=C2N(Cc2cccc3ccccc23)C1=O	.	18µM*	23%	?	.
C=CCOc1cccc(C2C(C(=O)c3cc4ccccc4o3)=C(O)C(=O)N2c2cc(C)on2)c1 (centres undefined)	21µM*	i	6%	i	?
Clc1ccc(-c2nc3cnccn3c2Nc2ccc3c(c2)OCO3)cc1	?	i	0%	i	13%
CC(=NNc1nc2ccccc2s1)c1ccncn1	7.3µM*	?	0%	7.3µM*	?
Cc1ccc(C)c(N2CCN(c3c(CN4CCCC4)c(=O)oc4ccccc34)CC2)c1	.	i	1%	i	.
COc1cccc(Cn2c(=O)c3[nH]cnc3n(-c3ccccc3C)c2=O)c1	-1%	i	0%	i	-13%
SMILES	MCF10A rereplic	KB-V1 cytotox	PINK1 modulator	KB-3-1 tox	SW480 rerep
COc1ccc(CNC(=O)Cc2ccc(NC(=O)N3CCSc4ncccc43)cc2)cc1	.	i	1%	i	.
CCCOc1ccccc1C1CC(=O)NC2=C1C(=O)CCC2 (centres undefined)	10µM*	?	21%	4.6µM*	12µM*
COc1ccc2[nH]c(=O)c(CN(Cc3ccco3)Cc3nnnn3Cc3ccccc3)cc2c1	2%	7.3µM*	15%	i	2%
COc1ccc(NC(=O)c2ccc(CN3CCN(c4ccccc4)CC3)cc2)cc1OC	-2%	16µM*	5%	?	4%
CC1CCCN(S(=O)(=O)c2ccc(S(=O)(=O)NC(C)c3cccs3)cc2)C1 (centres undefined)	1%	16µM*	-1%[38.3 µM]	i	-4%
O=C(CCl)Nc1ccccc1C(=O)c1ccccc1	7.3µM*	i	-1%	i	15µM*
CC(C)C(=O)Nc1ccc(C(=O)c2ccccc2)cc1	2%	13µM*	4%[38.3 µM]	i	-7%
Brc1cccc(/C=N\n2cnnc2)c1	21%	?	-14%[38.3 µM]	i	-6%
Cc1ccc(Cn2c(C(=O)NCCCN3CCOCC3)cc3sccc32)cc1	-1%	4.6µM*	-4%[38.3 µM]	i	-7%
O=S(=O)(c1ccc(OC(F)(F)F)cc1)N1CCN(c2nc(-c3ccccc3)nc3ccccc23)CC1	.	i	1%	i	.
O=C(Nc1ccc(Cn2cccn2)cc1)c1ccc(COc2ccccc2Br)cc1	?	18µM*	1%	9.2µM*	?
O=C(O)c1ccc2oc(=O)c(S(=O)(=O)c3ccccc3)cc2c1	-10%	?	1%	i	-8%
Cc1cccn2c(=O)c(C(=O)NCCc3ccccc3)c(O)nc12	.	?	0%	i	.
O=C1CCCC2=C1C1(CCOCC1)N=C(Nc1nc3ccccc3o1)N2	.	i	.	i	.
C[C@H](CO)N1C[C@H](C)[C@@H](CN(C)Cc2ccncc2)Oc2c(NC(=O)Cc3ccccc3)cccc2C1=O	1%	i	2%	16µM*	?
Cc1ccc(N=Nc2c(N)nn(-c3ccccc3)c2N)cc1	15µM*	6.5µM*	5%	?	13µM*
CCN(Cc1ccccc1)S(=O)(=O)CCNC(=O)c1ccccc1	-5%	21µM*	-3%	i	-6%
Cc1occc1C(=O)NNC(=O)COc1ccc(Br)cc1Br	4%	15µM*	1%	i	1%
COc1cc(CCNC2=CC(=O)c3ncccc3C2=O)ccc1O	?	7.3µM*	-4%	5.8µM*	15µM*
O=C1NC[C@H](CCCCN2C[C@H](Cc3ccccc3)N(Cc3ccccc3)C(=O)C2=O)N(CCC2CCCCC2)C1=O	.	i	0%	i	.
O=C(N/N=C/c1ccco1)C(O)c1ccccc1 (centres undefined)	2%	i	0%	i	3%
O=S(Cc1ccc(Cl)cc1)c1ncc(CO)n1Cc1ccccc1 (centres undefined)	-1%	i	-1%	16µM*	?
CCN(CC)CCN1CCn2c3c(c4cc(C)ccc42)CCCC31 (centres undefined)	4.1µM*	i	4%	i	15µM*
CCN(CC)CCOC(=O)c1ccc(NC(=O)c2cc3c(s2)-c2ccccc2OC3)cc1	.	i	6%	i	.
